Tgondii IFNg: T. gondii growth inhibition with IFN-gamma, primary screen, cell-based | Toxoplasma gondii growth in IFN-gamma-treated host cells; hits give low values | activity change, negative = inhibition, % (no concentration beside the values) | actives 3.8% (n = 69,000); in the data active = activity change below about -70%, passing the limit was not always enough;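 also: host cells are HeLa cells infected with Toxoplasma gondii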
* hit, by the source's call; i = inactive. This excerpt belongs to a sample that is enriched for hits.

SMILES	Tgondii IFNg
Cc1ccc(-c2nc(NC(=O)c3cc(C(C)(C)C)nn3C)sc2C)cc1Cl	-78*
O=C1COC2(COCCN(Cc3cccs3)C2)CN1c1cccnc1 (centres undefined)	-2
Cn1ccnc1-c1ccc(N2CCN(C/C=C/c3ccccc3)CC2)nn1	13
Cc1nc2c(c(N(C)C)n1)CCN(C(=O)c1cc3sccc3[nH]1)C2	-2
COc1ccc(-c2nc(NCc3ccccc3)c3ccccc3n2)cc1	-44
Cc1ccc(C(=O)NCCc2c[nH]c3cccc(C4(O)CCCC4)c23)cn1	88
Cc1nc2c(C)cccn2c1C(=O)Nc1ncc(-c2ccc(F)cc2)n1C	-22
Cc1ccc(C(=O)Nc2nccnc2C(=O)N2CCC(N3CCCCC3)CC2)cc1	-5
CC(C)C(=O)c1nc(-c2cn(C(C)C)cn2)n2ccccc12	39
Cc1cc(C)n(C2=NCCN2S(=O)(=O)c2cc(C(F)(F)F)cc(C(F)(F)F)c2)n1	-90*
O=C(C(=O)N1CCC(c2cc(Cc3ccccc3)[nH]n2)CC1)N1CCCC1	-8
FC(F)(F)c1cccc(NC(=S)Nc2cccc(C(F)(F)F)c2)c1	19
COc1ccc(C(=O)Nc2ccc(-c3nc(Cn4cc(C)cn4)c(C)o3)cc2)cc1F	34
CC(C)(C)C1CCc2nc(-c3cccnc3)nc(Nc3cccc(C(F)(F)F)c3)c2C1 (centres undefined)	-73*
O=C(Cn1nnc(-c2ccc(Cl)cc2)n1)NCCc1ccc2c(c1)OCO2	-2
CCc1ccc(NC(=O)Cn2c(=O)cc(C(=O)N3CCOCC3)c3ccccc32)cc1	9
COc1ccc([C@H]2Oc3cc(OC)cc(OC)c3C[C@H]2O)cc1	10
Cc1nc(-c2ccc(F)cc2)sc1-c1ccc(SCc2ccccc2Cl)nn1	-4
N#Cc1cnc(Sc2nnc(-c3ccc(Cl)cc3)n2Cc2ccccc2)nc1N	-42
CCCCc1oc2ccccc2c1C(=O)c1cc(I)c(OCCN(CC)CC)c(I)c1	-81*
CC(=O)N[C@@H]1C[C@H](Cc2ccccc2)O[C@H](c2cc(C(C)(C)C)n[nH]2)C1	-1
CCc1cccc(NC(=O)c2nc(Nc3ccc(C)cc3)c3ccccc3n2)c1	88
COCCN1C(=O)CCc2cc(NS(=O)(=O)c3ccc(CC(C)C)cc3)ccc21	-79*
CC(=O)N1CC(=O)N(c2ccccc2)CC12CCN(C(=O)N1CCCC1)C2 (centres undefined)	1
CSc1ccc(C(=O)N[C@@H]2c3ccccc3[C@H]3CN(C(C)=O)C[C@H]32)s1	-41
SMILES	Tgondii IFNg
Cc1cc(C)cc(NC(=S)Nc2ccc(Oc3ccc(OC(F)(F)F)cc3)cc2)c1	-106*
CN1CC(=O)N(c2ccsc2)CC12CCN(C(=O)Nc1ccccc1F)C2 (centres undefined)	-101*
O=C(CCc1nc(-c2ccccc2Cl)no1)Nc1cccc(CN2CCCC2)c1	-47
Cc1nc(-c2ccccc2)sc1CCNC(=O)C1CCCCC1	i
COc1ccc(C(=O)O/N=C2\CCSc3ccc(F)cc32)cc1	80
Cc1cc(C)n(Cc2nc(-c3ccc(NC(=O)c4ccc(F)c(Cl)c4)cc3)oc2C)n1	308
Cc1oc(-c2ccc(NC(=O)c3cc(F)cc(F)c3)cc2)nc1Cn1cccn1	20
O=C(c1cccnc1)N1CCc2c([nH]c3ccccc23)C1c1ccc(F)cc1 (centres undefined)	76
Cc1cc(N)n(CC(=O)NCc2cnn(-c3cccc(F)c3)c2)n1	6
O=C(NCc1cccc(Cl)c1)c1c(O)c2cccnc2n(-c2ccc(F)cc2)c1=O	128
COC(=O)[C@@H]1C[C@H](NC(=O)C2=NN(C)C(=O)CC2)CN1C	14
CN(C)C1CCCN(C(=O)CCn2cc(Cl)cn2)CC1 (centres undefined)	14
Cc1cc(I)ccc1Nc1c(C(=O)NOCC2CC2)cc(F)c(F)c1F	-82*
Oc1ccc(Cl)c2cccnc12	12
Cc1cnn(Cc2nc(-c3ccc(NC(=O)c4ccc(C)c(F)c4)cc3)oc2C)c1	-13
CC(=O)N1CC[C@@H](OCC(=O)N2CCCC2)[C@@H](Cc2ccccc2)C1	-15
O=C(c1cc(-n2cnnn2)ccc1O)N1CCO[C@@H]2CCCC[C@H]21	-5
Cc1c(CN2CCN(Cc3cccc(F)c3)CC2)[nH]c2ccc(F)cc12	-52
Cc1cc(C)c(NC(=O)c2nnn(Cc3nc(-c4ccc(Cl)cc4)oc3C)c2C)c(C)c1	-48
O=C(C1CCCc2c1[nH]c1ccccc21)N1Cc2cnn(CCO)c2C1 (centres undefined)	100
CCOC(=O)[C@]12CCCN(S(=O)(=O)C3CC3)C[C@@H]1CN(CCN(C)C)C2	7
NC(=O)CCn1cc(-c2[nH]cnc2-c2ccccc2)c2ccccc21	-7
CCN1C(=O)CCc2cc(NS(=O)(=O)c3cccc(F)c3)ccc21	194
COc1ccc(S(=O)(=O)NCCc2sc(-c3ccc(Cl)cc3)nc2C)cc1OC	31
O=C(Nc1cccc(F)c1)c1cncc(NS(=O)(=O)c2ccc(Br)cc2)c1	-18
SMILES	Tgondii IFNg
Cc1noc(C[C@@H]2C[C@@H]3CN(C(=O)Cc4ccc(F)cc4C)C[C@H]3O2)n1	-1
CCOC(=O)c1c(NC(=O)Nc2ccc(C)cc2)sc2c1CCN(C(=O)OCC)C2	-97*
Cn1cc(CN2CCC3(c4ccccc4)CN(S(C)(=O)=O)CC3C2)cn1 (centres undefined)	7
CCc1ccc(Nc2nc(C(=O)NCc3ccc(OC)c(OC)c3)nc3ccccc23)cc1	-79*
CC1CCCCN1C(=O)c1ccnn1-c1ccc2ccc(-c3ccccc3)cn12 (centres undefined)	-85*
O=C(CN1C(=O)CCc2cc(S(=O)(=O)N3CCCC3)ccc21)Nc1cccc(Br)c1	-108*
CCN(CC)Cc1cccc(C(=O)Nc2ccccc2CO)c1	4
Cn1cc(-c2cc3n(n2)CCC(=O)N3CC(=O)NCCCN2CCCC2)c2ccccc21	41
CS(=O)(=O)CC(=O)NC1CCCCC1	40
Cc1c(CN(C)C(=O)c2cccc(C#CC(C)(C)O)c2)cnn1C	-1
O=C(Nn1cnnc1)c1cc2ccccc2oc1=O	4
O=C(COCc1nnn2c1CN(Cc1ccco1)CCC2)N1CCCC1	1
CC(C)Cc1nc(CN(C)C(=O)c2nn(C)c3c2CCCC3)no1	13
Cc1ccccc1C(=O)O/N=C1\C(=O)c2ccccc2-c2ccccc21	-86*
COc1cc(N2CCC(CO)(Cc3ccc(Cl)cc3)CC2)ncn1	-8
Cn1c(Br)nc2ccccc21	11
Cn1nccc1C(=O)N1CCC(c2[nH]ncc2C(=O)N2CCCCCC2)CC1	24
CC(C)N(C)C(=O)C1=NOC2(CCN(C(=O)c3ccccn3)C2)C1 (centres undefined)	0
Cc1oc(-c2ccc(OC(C)C)cc2)nc1Cn1ccn2nc(-c3ccccc3)cc2c1=O	-21
CNC(=O)C(C)N(C)C(=O)c1cc2c(n(C)c1=O)CCCC2 (centres undefined)	0
C[C@H]1CN([C@@H](C)CO)C(=O)CCCn2nncc2CO[C@@H]1CN(C)C(=O)c1ccc(N2CCN(C)CC2)cc1	177
Cc1ccc(Cl)cc1NC(=O)COc1ccccc1Br	-83*
Cc1occc1C(=O)N1CC[C@@H]2OCCN(Cc3ccncc3)[C@@H]2C1	-52
CN(C)C(=O)c1n[nH]c2c1CCN(Cc1ccc3c(c1)OCO3)C2	-1
c1cncc(-c2nccn2Cc2ccc3nsnc3c2)c1	9
CO[C@H]1CN(C)C(=O)c2ccc(NC(=O)c3nc4ccccc4s3)cc2OC[C@@H](C)N(Cc2cccnc2)C[C@@H]1C	16
Cc1ccccc1C1CCN(CCn2ccnc2-c2nc[nH]c2C)C1 (centres undefined)	0

High-throughput results as filed in PubChem BioAssay.
